Molecules are shown by their SMILES. Calls of active or inactive are those of the source. Rule for the calls: active = hit-call score of the fitted dose curve at least 0.9, where 1 is the maximum; inactive = score below 0.9.

Results on 8 compounds are retold here after PubChem BioAssay (EPA / NIEHS).

Settings in all cases: mRNA level, 48 h; actives raise or lower the signal
Read-out in experiment [1]: CFLAR gene, CFLAR (gene 8837)
In words: LTEA_HepaRG_CFLAR: Life Technologies and Expression Analysis (LTEA) Assay for CFLAR gene using HepaRG (AID 2283455). Put shortly: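 HepaRG, 48 h exposure, 8-pt conc-response (100 uM top, half-log), 0.5% DMSO vehicle, duplicates. CFLAR expression by qRT-PCR; ACTB/GAPDH/POLR2A normalization; gain or loss fit vs DMSO baseline.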

Read-out in experiment [2]: Forkhead box O1 (FOXO1), FOXO1 (gene 2308)
In words: LTEA_HepaRG_FOXO1: Life Technologies and Expression Analysis (LTEA) Assay for Forkhead box O1 (FOXO1) using HepaRG (AID 2283456). The essentials:
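Readout is FOXO1 transcript level by multiplexed qRT-PCR against three housekeeping genes, curve-fitted in both directions relative to 0.5% DMSO vehicle. Human HepaRG cultures received chemicals for 48 h, up to 100 uM in half-log steps.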

Read-out in experiment [3]: growth arrest and DNA damage 45 (GADD45A), GADD45A (gene 1647)
In words: LTEA_HepaRG_GADD45A: Life Technologies and Expression Analysis (LTEA) Assay for growth arrest and DNA damage 45 (GADD45A) using HepaRG (AID 2283458). Put shortly:
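Differentiated HepaRG cells were exposed in duplicate for 48 h in serum-free induction medium to 8-point half-log concentrations up to 100 uM in 0.5% DMSO. GADD45A mRNA was measured by TaqMan qRT-PCR, normalized to ACTB, GAPDH and POLR2A, with bidirectional fitting versus DMSO.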

Read-out in experiment [4]: ABC Transporter (ABCB1), ABCB1 (gene 5243)
In words: LTEA_HepaRG_ABCB1: Life Technologies and Expression Analysis (LTEA) Assay for ABC Transporter (ABCB1) using HepaRG (AID 2283460). Put shortly:
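Expression of ABCB1 was quantified by qRT-PCR against three housekeeping genes after human HepaRG cultures received test chemicals for 48 hours. Concentrations spanned eight half-log steps topping at 100 uM in 0.5% DMSO; gain or loss of signal was fitted relative to vehicle.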

Read-out in experiment [5]: growth arrest and DNA damage 45 (GADD45B), GADD45B (gene 4616)
In words: LTEA_HepaRG_GADD45B: Life Technologies and Expression Analysis (LTEA) Assay for growth arrest and DNA damage 45 (GADD45B) using HepaRG (AID 2283461). The essentials:
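Transcript level quantified by Fluidigm TaqMan qRT-PCR with three housekeeping genes for normalization, analyzed for up- or down-regulation against 0.5% DMSO. HepaRG cultures dosed 48 h at eight half-log concentrations up to 100 uM, duplicates.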

Read-out in experiment [6]: ABC Transporter (ABCC3), ABCC3 (gene 8714)
In words: LTEA_HepaRG_ABCC3: Life Technologies and Expression Analysis (LTEA) Assay for ABC Transporter (ABCC3) using HepaRG (AID 2283462). The essentials: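 Transcript level by TaqMan qRT-PCR, normalised to three housekeeping genes, fitted in both directions relative to vehicle. Chemicals tested in duplicate at eight half-log concentrations up to 100 uM for 48 h on HepaRG cells (0.5% DMSO).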

Read-out in experiment [7]: ABC Transporter (ABCB11), ABCB11 (gene 8647)
In words: LTEA_HepaRG_ABCB11: Life Technologies and Expression Analysis (LTEA) Assay for ABC Transporter (ABCB11) using HepaRG (AID 2283463). Put shortly:
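ABCB11 transcript levels are read by Fluidigm TaqMan qRT-PCR after 48 h chemical treatment of human HepaRG cells. Concentrations span 100 uM downward in half-log steps with 0.5% DMSO; gain or loss is fitted against DMSO controls.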

Read-out in experiment [8]: ABC Transporter (ABCC2), ABCC2 (gene 1244)
In words: LTEA_HepaRG_ABCC2: Life Technologies and Expression Analysis (LTEA) Assay for ABC Transporter (ABCC2) using HepaRG (AID 2283464). The essentials:
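Endpoint is ABCC2 transcript level from qRT-PCR, normalized to three housekeeping genes and fitted bidirectionally relative to DMSO. Human HepaRG cells received test chemical for 48 h at up to 100 uM (8 points, half-log steps, 0.5% DMSO), duplicate wells.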

Read-out in experiment [9]: Broad substrate specificity ATP-binding cassette transporter ABCG2 (Homo sapiens) (UniProt Q9UNQ0)
In words: LTEA_HepaRG_ABCG2: Life Technologies and Expression Analysis (LTEA) Assay for ABC Transporter (ABCG2) using HepaRG (AID 2283465). The essentials: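 Read-out is ABCG2 mRNA induction or loss quantified by qRT-PCR after 48 h chemical treatment of human HepaRG cells, normalized to three housekeeping genes. Concentrations reached 100 uM top in half-log steps; fitting was bidirectional against 0.5% DMSO.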

Read-out in experiment [10]: ATP-citrate lyase (ACLY), ACLY (gene 47)
In words: LTEA_HepaRG_ACLY: Life Technologies and Expression Analysis (LTEA) Assay for ATP-citrate lyase (ACLY) using HepaRG (AID 2283466). Put shortly:
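HepaRG, 48 h exposure, 8-pt half-log dilutions (top 100 uM), 0.5% DMSO. Readout: ACLY mRNA, TaqMan qRT-PCR, housekeeping-normalized (ACTB/GAPDH/POLR2A). Bidirectional curve fit vs DMSO.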

Read-out in experiment [11]: Peroxisomal acyl-coenzyme A oxidase 1 (ACOX1) gene, ACOX1 (gene 51)
In words: LTEA_HepaRG_ACOX1: Life Technologies and Expression Analysis (LTEA) Assay for Peroxisomal acyl-coenzyme A oxidase 1 (ACOX1) gene using HepaRG (AID 2283467). The essentials:
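Measured by qRT-PCR against three housekeeping genes: ACOX1 transcript change in human HepaRG cells after 48 h dosing. Concentrations ran up to 100 uM in half-log steps. Curves were fitted bidirectionally relative to 0.5% DMSO.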

Read-out in experiment [12]: Alkaline Phosphatase, Placental (ALPP) gene, ALPP (gene 250)
In words: LTEA_HepaRG_ALPP: Life Technologies and Expression Analysis (LTEA) Assay for Alkaline Phosphatase, Placental (ALPP) gene using HepaRG (AID 2283468). Put shortly:
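ALPP transcript level, measured by qRT-PCR and normalized to three housekeeping genes (ACTB, GAPDH, POLR2A), after 48 h dosing of differentiated HepaRG in serum-free induction medium. Top concentration 100 uM with half-log dilutions (8 points, 0.5% DMSO, duplicates); bidirectional fitting relative to DMSO.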

Read-out in experiment [13]: Bcl-2 (BAD) gene, BAD (gene 572)
In words: LTEA_HepaRG_BAD: Life Technologies and Expression Analysis (LTEA) Assay for Bcl-2 (BAD) gene using HepaRG (AID 2283469). The essentials: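 BAD transcript change, measured by qRT-PCR against three housekeeping genes and fitted in both directions relative to 0.5% DMSO, after 48 h chemical treatment of human HepaRG liver cells at concentrations up to 100 uM.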

Read-out in experiment [14]: Bcl-2 (BAX) gene, BAX (gene 581)
In words: LTEA_HepaRG_BAX: Life Technologies and Expression Analysis (LTEA) Assay for Bcl-2 (BAX) gene using HepaRG (AID 2283470). The essentials:
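Differentiated human HepaRG cells, plated 48 h then switched to serum-free induction medium, were exposed 48 h to 8 half-log concentrations up to 100 uM in 0.5% DMSO; BAX mRNA measured by qRT-PCR, normalized to ACTB, GAPDH, POLR2A.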

Read-out in experiment [15]: Alpha-fetoprotein (AFP) gene, AFP (gene 174)
In words: LTEA_HepaRG_AFP: Life Technologies and Expression Analysis (LTEA) Assay for Alpha-fetoprotein (AFP) gene using HepaRG (AID 2283472). Put shortly: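 Human HepaRG cells plated 48 h, then switched to serum-free induction medium and exposed in duplicate for 48 h to 8-point half-log series from 100 uM in 0.5% DMSO. AFP mRNA by qRT-PCR, normalized to ACTB, GAPDH, POLR2A; bidirectional fit versus DMSO.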

Read-out in another experiment: BCL2L11 (gene 10018)
In words: LTEA_HepaRG_BCL2L11: Life Technologies and Expression Analysis (LTEA) Assay for Bcl-2 (BCL2L11) gene using HepaRG (AID 2283473). The essentials: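 BCL2L11 transcript levels are measured by Fluidigm qRT-PCR, normalized to three housekeeping genes. HepaRG cultures were plated 48 h, then treated 48 h with test chemical (top 100 uM, half-log, 0.5% DMSO vehicle); curves were fitted bidirectionally against DMSO.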

Read-out in experiment [16]: Apolipoprotein A-V (APOA5) gene, APOA5 (gene 116519)
In words: LTEA_HepaRG_APOA5: Life Technologies and Expression Analysis (LTEA) Assay for Apolipoprotein A-V (APOA5) gene using HepaRG (AID 2283474). The essentials:
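APOA5 transcript levels were quantified by qRT-PCR, normalized to three housekeeping genes, after 48 h chemical treatment of HepaRG cells (8 points, 100 uM maximum, half-log steps, 0.5% DMSO). Curves fitted in both directions against vehicle.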

Read-out in experiment [17]: adenosine kinase (ADK) gene, ADK (gene 132)
In words: LTEA_HepaRG_ADK: Life Technologies and Expression Analysis (LTEA) Assay for adenosine kinase (ADK) gene using HepaRG (AID 2283471). Put shortly:
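ADK expression quantified by qRT-PCR, normalised to three housekeeping genes, after 48 h exposure of HepaRG cells to eight concentrations (top 100 uM, half-log steps, duplicate, 0.5% DMSO). Up- or down-regulation fitted relative to vehicle.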

Sequence of Broad substrate specificity ATP-binding cassette transporter ABCG2 (Homo sapiens) (Q9UNQ0 whole entry, looked up): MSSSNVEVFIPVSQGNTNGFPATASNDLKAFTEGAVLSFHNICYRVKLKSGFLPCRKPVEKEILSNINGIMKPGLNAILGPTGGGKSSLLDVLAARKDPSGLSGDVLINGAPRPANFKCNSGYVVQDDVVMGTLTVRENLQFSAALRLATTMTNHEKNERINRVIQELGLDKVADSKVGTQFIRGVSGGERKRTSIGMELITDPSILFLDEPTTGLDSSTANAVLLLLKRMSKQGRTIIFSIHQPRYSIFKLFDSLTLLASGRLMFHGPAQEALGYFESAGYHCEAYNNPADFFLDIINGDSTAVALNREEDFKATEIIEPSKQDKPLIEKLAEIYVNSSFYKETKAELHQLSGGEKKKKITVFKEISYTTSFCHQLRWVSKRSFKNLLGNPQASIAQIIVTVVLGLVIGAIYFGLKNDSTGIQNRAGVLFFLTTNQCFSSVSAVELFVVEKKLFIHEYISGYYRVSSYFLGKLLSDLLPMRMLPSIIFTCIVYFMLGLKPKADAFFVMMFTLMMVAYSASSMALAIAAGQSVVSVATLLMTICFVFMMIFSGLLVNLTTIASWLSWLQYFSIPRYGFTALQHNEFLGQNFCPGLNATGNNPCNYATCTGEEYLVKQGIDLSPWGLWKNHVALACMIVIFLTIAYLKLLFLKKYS

Consider `C=CC(=O)NCNC(=O)C=C`, for which the compound was called inactive in experiment [1], in experiment [2], in experiment [3], in experiment [4], in experiment [6] and in experiment [9]. For the same compound, the result (in [11]; in experiment [12]; in experiment [13]; in experiment [14]; in experiment [15]; with BCL2L11 (gene 10018)) was inactive. Also, in [16], the compound was classed as inactive. For the same compound, the concentration at half-maximal activity (AC50) – broadly, the midpoint of the concentration-response curve, whichever way the signal moves – is 50 µM (active) in [5], 50 µM (active) in [7], 16 µM (active) in [8] and 12.7 µM (active) in [10].
Take `COc1ccc(O)c(C(C)(C)C)c1`: the compound was called inactive in experiment [1], in [2], in [3], in [4], in experiment [5] and in experiment [6]. Further, the compound was classed as inactive in [7], in experiment [8], in experiment [9], in experiment [10], in experiment [11] and in experiment [12]. Besides, the compound was called inactive (in experiment [13]; in experiment [14]; in experiment [15]; in the experiment with BCL2L11 (gene 10018); in experiment [16]).
For `CCC(C)(CC)c1cc(NC(=O)c2c(OC)cccc2OC)on1`, the result in [1], in [2], in [3], in experiment [5], in experiment [6] and in experiment [9] was inactive. In addition, the result (in [10]; in [11]; in experiment [12]; in experiment [13]; in experiment [14]; in the experiment with BCL2L11 (gene 10018)) was inactive. The compound was called inactive in experiment [16]. Besides, the AC50 in experiment [4] was 1.15 µM (active); in experiment [7] it was 83 µM (active); in experiment [8], 6.13 µM (active); in experiment [15], 28.9 µM (active).
Take `CCCCCCCCOC(=O)c1ccccc1C(=O)OCCCCCCCC`: the result in [1], in [2], in [3], in experiment [4], in [5] and in experiment [6] was inactive. The compound was classed as inactive in [7], in experiment [8], in experiment [9], in experiment [10], in experiment [11] and in [12]. In addition, the compound was classed as inactive (in [13]; in [14]; in [17]; in the experiment with BCL2L11 (gene 10018); in [16]).
Consider `CN(C)c1nc(=O)n(C2CCCCC2)c(=O)n1C`, for which the call in [1], in experiment [2], in [3], in [4], in experiment [5] and in [6] was inactive. The compound was called inactive in experiment [7], in [8], in [9], in [10], in [11] and in [13]. Moreover, the outcome (in [14]; in the experiment with BCL2L11 (gene 10018); in [16]) was inactive. Further, the AC50 in [12] was 12.5 µM (active).
As to `O=S(=O)(O)C(F)(F)C(F)(F)C(F)(F)C(F)(F)C(F)(F)C(F)(F)F`, the call in experiment [1], in [2], in [3], in experiment [4], in experiment [5] and in experiment [6] was inactive. Further, the compound was classed as inactive in experiment [7], in experiment [8], in [9], in experiment [10], in experiment [12] and in experiment [13]. Moreover, the outcome (in [14]; in experiment [15]; in the experiment with BCL2L11 (gene 10018)) was inactive. The figures for the AC50 in experiment [11] and in [16] were 6.58 µM (active) and 3.42 µM (active), respectively.
Turning to `CC(C)(c1ccccc1)c1ccc(O)cc1`, the compound was classed as inactive in [2], in [3], in [4], in [5], in experiment [6] and in experiment [8]. The compound was called inactive in experiment [9], in experiment [10], in [11], in [12], in experiment [13] and in experiment [14]. Further, the result (in [17]; in the experiment with BCL2L11 (gene 10018)) was inactive. For the same compound, the AC50 in experiment [7] was 76.1 µM (active); in experiment [16], 78.3 µM (active).
As to `Nn1cnnc1`, the result in experiment [1], in experiment [2], in [3], in experiment [4], in [5] and in experiment [6] was inactive. In addition, the compound was classed as inactive in [7], in experiment [8], in [9], in [10], in experiment [11] and in experiment [12]. Also, the outcome (in [13]; in experiment [14]; with BCL2L11 (gene 10018); in experiment [16]) was inactive.
